IL1B secr inh – inflammasome signaling inhibition, IL-1 beta readout | THP-1 LPS/ATP IL-1B secretion, AlphaLISA, 16 h; active compounds read low | activity change, % at 57.5 µM | 4.7% of 360,000 active; in the data active = activity change below about -50%; inconclusive = mostly about -30% to -49%; also: % is scaled to controls: 0 for no effect and ±100 for the full control effect
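Secreted IL-1B measured by AlphaLISA bead assay after 16 h compound exposure of THP-1 cells; compounds (final up to 57.5 uM) added 1 h before LPS (250 ng/mL) and ATP (1.25 mM) stimulation; lower signal means less secretion.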
DT40 TDP1 CPT – DT40-hTDP1 cell growth loss with CPT. AID 686979. Potency, µM (highest dose often 46.2 µM), without a hit: top-dose activity change, negative = growth inhibition, most hits filed as inhibitors. 12% of 420,000 active. chicken DT40 Tdp1-/-;hTDP1 cells + 20 nM CPT, ATP luminescence, 48 h; also: potency is read from the fitted curve at half-maximal effect; % is scaled to controls: 0 for no effect and ±100 for the full control effect; nearly all actives have a fitted effect of over 55% in size
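Chicken DT40 Tdp1-/- cells stably complemented with human TDP1 were seeded at 400 cells/well in medium containing 20 nM camptothecin, exposed to pin-transferred compounds, and grown at 37 °C for at least 48 hr. Viability was read as ATP luminescence.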
HepG2 tox – kills HepG2 cells in TGF-b inhibitor counter-screen | HepG2 CAGA-GFP viability, ATP luminescence, 18 h | 0.76% of 410,000 active | Potency, µM (series often up to 46.1 µM), without a hit: at the highest dose activity change, negative = cytotoxicity, usual class: cytotoxic; also: potency is read from the fitted curve at half-maximal effect
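HepG2 CAGA-GFP cells (1000/well, DMEM with 1% FBS) received compound, then TGF-beta at 500 pg/mL final, and were incubated 18 hours at 37 degrees C. Viability was read by CellTiter-Glo luminescence. Media-only wells were set as complete cell-killing and DMSO as no toxicity.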
TGFb inhibitor – inhibitors of TGF-b signaling | HepG2 CAGA-GFP TGF-b/SMAD3 reporter, GFP fluorescence, 18 h; TGF-beta stimulated, 500 pg/mL final | Potency, µM (top dose mostly 46.1 µM), without a hit: at the highest dose activity, negative = inhibition, actives largely listed as inhibitors | 1.2% of 410,000 active | AID 588855; also: potency is read from the fitted curve at half-maximal effect; % is scaled to controls: 0 for no effect and ±100 for the full control effect; nearly all actives have a fitted effect of over 65% in size
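Smad-responsive CAGA-GFP expression was quantified in HEPG2 cells exposed to compounds and 500 pg/mL final TGF-beta for 18 h at 37 degrees C; unstimulated wells defined full inhibition.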
TDP1 inh – TDP1 (human) enzyme inhibition; Q9NUW8; recombinant TDP1, AlphaScreen DNA substrate cleavage; 0.28% of 350,000 active; AID 485290; Potency, µM (series often up to 130 µM), inactives show at the top dose activity change, negative = inhibition, hits mostly inhibitors; also: potency is read from the fitted curve at half-maximal effect; % is scaled to controls: 0 for no effect and ±100 for the full control effect; nearly all actives have a fitted effect of over 40% in size
Target sequence (Q9NUW8 whole entry, looked up): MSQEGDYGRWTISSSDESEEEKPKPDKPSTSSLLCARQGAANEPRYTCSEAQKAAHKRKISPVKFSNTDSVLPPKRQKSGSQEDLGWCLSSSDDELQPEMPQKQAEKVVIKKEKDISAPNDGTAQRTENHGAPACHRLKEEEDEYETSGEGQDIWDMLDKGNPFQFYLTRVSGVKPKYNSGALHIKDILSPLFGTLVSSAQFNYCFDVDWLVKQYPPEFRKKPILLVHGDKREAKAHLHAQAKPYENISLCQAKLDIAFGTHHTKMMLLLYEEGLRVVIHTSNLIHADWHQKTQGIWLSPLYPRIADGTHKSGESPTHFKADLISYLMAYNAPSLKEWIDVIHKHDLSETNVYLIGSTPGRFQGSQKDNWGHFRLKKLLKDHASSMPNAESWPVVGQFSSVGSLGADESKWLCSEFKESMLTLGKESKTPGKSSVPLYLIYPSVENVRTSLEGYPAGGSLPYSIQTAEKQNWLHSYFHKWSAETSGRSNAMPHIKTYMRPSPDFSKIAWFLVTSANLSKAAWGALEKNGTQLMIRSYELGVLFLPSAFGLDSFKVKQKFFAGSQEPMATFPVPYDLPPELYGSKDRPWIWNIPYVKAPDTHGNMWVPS
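Signal: AlphaScreen proximity between streptavidin donor and anti-FITC acceptor beads on intact substrate. Reaction: Tdp1 1 nM, substrate 15 nM final, 5 min RT after 15 min compound preincubation.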
TDP1 cell noCPT – qHTS for Inhibitors of human tyrosyl-DNA phosphodiesterase 1 (TDP1): qHTS in cells in absence of CPT | 15% of 420,000 active | AID 686978, 2013 | Potency, µM (titrated, usually from 46.2 µM), without a hit: at the top dose activity change, negative = growth inhibition, hits mostly inhibitors | DT40 Tdp1-/- hTDP1 cells, no CPT, ATP luminescence, 48 h; also: potency is read from the fitted curve at half-maximal effect; % is scaled to controls: 0 for no effect and ±100 for the full control effect; nearly all actives have a fitted effect of over 55% in size
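Readout: luminescence from CellTiter-Glo after 30 min in the dark at RT. Cells: DT40 Tdp1-/- with stable hTDP1, 400/well. Exposure: compounds alone, ≥48 hr, 37 °C.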
The depositor's hits bear a star; [ ] = another dose, or the depositor's remark. Shown are actives, neighbours in structure and some others; about 18% of the full set was active somewhere. Unless noted, calls follow the shape of the dose curve; as a rule, active = well fitted curve in the direction sought with a large enough effect; inconclusive = small, poorly fitted or top-dose-only effect, or another doubt; inactive = no such curve, though single readings can be large; an effect the other way counts as inactive or inconclusive.

Screening CCOC(=O)c1sc(N)c(C(=O)Nc2ccccc2OC)c1C returned IL1B secr inh 15, DT40 TDP1 CPT 2.9µM*, HepG2 tox -23%, TGFb inhibitor 3%, TDP1 inh -5% and TDP1 cell noCPT 2.9µM*.
CC1(C(=O)NS(=O)(=O)C2CC2)CCCN(C(=O)Cc2ccc3ccccc3c2)C1 (stereo not given) was read as IL1B secr inh 25, DT40 TDP1 CPT 9.2µM*, HepG2 tox 0%, TGFb inhibitor 20% and TDP1 cell noCPT 10µM*.
Screening CCCCNc1c(CCc2ccccc2)nc2nc(C)cc(C)n12 returned IL1B secr inh -3, DT40 TDP1 CPT 18µM* and TDP1 cell noCPT inconclusive.
For Cc1nn(-c2ccccc2)c2c1C(O)n1c(nc3ccccc31)S2 (stereo not given) the results were IL1B secr inh -86*, DT40 TDP1 CPT 15µM*, HepG2 tox -16%, TGFb inhibitor -18%, TDP1 inh 2% and TDP1 cell noCPT 16µM*.
For COCc1cc(C)n(CC(=O)N/N=C/c2ccc(-c3ccc(Cl)c(C(=O)O)c3)o2)c(=O)c1C#N the results were IL1B secr inh 0, DT40 TDP1 CPT -9%, HepG2 tox 21%, TGFb inhibitor 25% and TDP1 cell noCPT -25%.
CC(C)c1ccc(-c2nnn(CC(=O)N3CCCCC3)n2)cc1 was read as IL1B secr inh -5, DT40 TDP1 CPT -7%, HepG2 tox -27%, TGFb inhibitor -11% and TDP1 cell noCPT -23%.
For O=C(C1CC1)N1CCc2cc(Br)cc(S(=O)(=O)Nc3ccc(C(F)(F)F)cc3)c21 the results were DT40 TDP1 CPT 18µM*, HepG2 tox -31%, TGFb inhibitor inconclusive, TDP1 inh 6% and TDP1 cell noCPT 16µM*.
COc1ccc(CNCc2cccc(Cl)c2)cc1 was read as IL1B secr inh -19, DT40 TDP1 CPT inconclusive, HepG2 tox -21%, TGFb inhibitor -14%, TDP1 inh -1% and TDP1 cell noCPT -25%.
`COc1cccc(C(=O)Nc2ccc(-n3nncc3C(C)(C)C)cc2)c1` gave IL1B secr inh 15, DT40 TDP1 CPT inconclusive, HepG2 tox 4%, TGFb inhibitor 2%, TDP1 inh 4% and TDP1 cell noCPT 21µM*.
For CC(C)COc1ccc(N)cc1OCC(C)C the results were IL1B secr inh 8, DT40 TDP1 CPT -2%, HepG2 tox -20%, TGFb inhibitor -19%, TDP1 inh 5% and TDP1 cell noCPT inconclusive.
`COc1ccc(NC(=S)NNC(=S)Nc2cccc(C(F)(F)F)c2)cc1` gave IL1B secr inh inconclusive, DT40 TDP1 CPT 5.8µM*, HepG2 tox -44%, TGFb inhibitor -29%, TDP1 inh 10% and TDP1 cell noCPT 6.5µM*.
`COc1ccc(OC)c(NC(=O)c2cc3c(cc2Cl)N2CCCCCC2=NS3(=O)=O)c1` gave IL1B secr inh 15, DT40 TDP1 CPT inconclusive, HepG2 tox -12%, TGFb inhibitor 14%, TDP1 inh 1% and TDP1 cell noCPT 16µM*.
For Cc1ccc(CNC(=O)COC(=O)c2ccccc2OCC(=O)Nc2ccc(Br)cc2)cc1 the results were DT40 TDP1 CPT -29% and TDP1 cell noCPT -10%.
COc1cccc(OCCCn2cc(/C=C3/C(=N)N4C=C(C)SC4=NC3=O)c3ccccc32)c1 was read as IL1B secr inh 8, DT40 TDP1 CPT 8.2µM*, HepG2 tox -7%, TGFb inhibitor 0%, TDP1 inh -3% and TDP1 cell noCPT 6.5µM*.
`Cc1ccc(C(=O)Nc2ccccn2)cc1S(=O)(=O)N1CCOCC1` gave IL1B secr inh 7, DT40 TDP1 CPT 1%, HepG2 tox 2%, TGFb inhibitor 0%, TDP1 inh -1% and TDP1 cell noCPT 6%.
`Cc1ccc(NC(=O)Nc2ccnc(-c3cccnc3)n2)cc1` gave IL1B secr inh 36, DT40 TDP1 CPT 8.2µM*, HepG2 tox 1%, TGFb inhibitor inconclusive, TDP1 inh -3% and TDP1 cell noCPT 8.2µM*.
For COc1ccc(OC)c(C2=Nn3c(nnc3-c3cc(OC)c(OC)c(OC)c3)SC2)c1 the results were IL1B secr inh 0, DT40 TDP1 CPT 21µM*, HepG2 tox -33%, TGFb inhibitor -5%, TDP1 inh 8% and TDP1 cell noCPT 16µM*.
`C=CCn1c(NCCOC)nc2c1c(=O)n(C)c(=O)n2C` gave IL1B secr inh 19, DT40 TDP1 CPT -3%, HepG2 tox -9%, TGFb inhibitor 1%, TDP1 inh 0% and TDP1 cell noCPT -18%.
Screening Cc1c(C(=O)NCc2ccco2)cnn1-c1ncc2c(n1)-c1ccccc1CC2 returned DT40 TDP1 CPT -7%[9.04 µM] and TDP1 cell noCPT inconclusive.
Screening CCCOc1ccc(C(=O)Nc2ccc3c(c2)OCO3)cc1 returned IL1B secr inh -2, DT40 TDP1 CPT 3%, HepG2 tox -27%, TGFb inhibitor -11%, TDP1 inh 4% and TDP1 cell noCPT 13%.
Cc1ccc(C)c(OCCCNC2CCCC2)c1C was read as IL1B secr inh -8, DT40 TDP1 CPT 23µM*, HepG2 tox -65%, TGFb inhibitor -7%, TDP1 inh -3% and TDP1 cell noCPT 9.2µM*.
For COC(=O)c1ccc(N2CCN(C(=O)C3CC3)CC2)c([N+](=O)[O-])c1 the results were IL1B secr inh 21, DT40 TDP1 CPT 21%, HepG2 tox 2%, TGFb inhibitor 0% and TDP1 cell noCPT 0%.
Screening CCC(Sc1nc2ccccc2c2nc(CCc3c(C)n[nH]c3C)nn12)C(=O)Nc1ccc(F)cc1 (stereo not given) returned DT40 TDP1 CPT inconclusive, HepG2 tox -2%, TGFb inhibitor 6%, TDP1 inh 2% and TDP1 cell noCPT -14%.
Screening Cc1ccc(C(=O)NCCOc2ccc(Cl)cc2)cc1 returned IL1B secr inh -5, DT40 TDP1 CPT 12%, HepG2 tox -8%, TGFb inhibitor 0% and TDP1 cell noCPT -4%.

Screening data as filed in PubChem.
